SMILES strings stand for the structures. A number with no mark means an inactive call. Records with an inconclusive call do not appear. Active and inactive are the calls of the source. Unless noted, the call rests on the fitted dose curve.

Experiment [1] is described as follows: qHTS assay to identify small molecule agonists of the sonic hedgehog signaling (Shh) pathway (AID 1259368).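 Further: NIH/3T3-derived 3T3Gli1-Luc cells carrying a stable Gli1-driven firefly luciferase reporter; series mostly up to about 92 µM; nearly all actives have a fitted effect of over 15% in size.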 The gist of the method:
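A Gli1 transcriptional response element controlled firefly luciferase in 3T3Gli1-Luc cells. Compounds and a positive control were added 4 hr after plating, and cells were incubated a further 24 hr at 37 C before luminescence detection.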
A general note: Quantitative high-throughput screening tests each substance at several concentrations.

The nature of experiment [2]: qHTS assay to identify small molecule antagonists of the sonic hedgehog signaling (Shh) pathway (AID 1259369). Further: nearly all actives have a fitted effect of over 45% in size. Further: potency means the concentration at half of the fitted maximal effect. The essentials:
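For antagonist detection, the reporter line received test compounds together with conditioned medium, incubated 24hr at 37 C, 5% CO2, then luminescence was recorded following 30min room-temperature luciferase reagent incubation.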

A short description of experiment [3]: qHTS assay to identify small molecule agonists of the androgen receptor (AR) signaling pathway in the presence of an antagonist - cell viability counter screen (AID 1259379; active means well fitted curve in the direction sought with a large enough effect in the repeat runs; an effect the other way counts as inactive or inconclusive;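 further: MDA-kb2 human breast cancer cells carrying an MMTV luciferase reporter; series mostly up to about 92 µM; nearly all actives have a fitted effect of over 25% in size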). The essentials:
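Seed MDA-kb2 at 3,000 cells/well; incubate 5 hr, 37C, 0% CO2. Add nilutamide to 3.0uM final, then pin compounds at 15 concentrations. Incubate 16 hr. Add CellTiter-Fluor at 15 hr, read fluorescence after 1 hr.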

Experiment [4] is described as follows: qHTS assay to identify small molecule agonists of the estrogen receptor beta (ER-beta) signaling pathway - cell viability counter screen (AID 1259380; active means well fitted curve in the direction sought with a large enough effect in the repeat runs; an effect the other way counts as inactive or inconclusive; further: nearly all actives have a fitted effect of over 30% in size). The gist of the method:
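CellTiter-Glo read, 30 min RT, same wells as bla assay; cells ER-beta-UAS-bla HEK293T; 16 hr compound, 37C; medium 2% charcoal-stripped FBS.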

The nature of experiment [5]: qHTS assay to identify small molecule antagonists of the estrogen receptor beta (ER-beta) signaling pathway - cell viability counter screen (AID 1259382; active means well fitted curve in the direction sought with a large enough effect in the repeat runs; an effect the other way counts as inactive or inconclusive;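 further: HEK293T cells carrying ER-beta-UAS-bla reporter stimulated with estradiol; series mostly up to about 92 µM; nearly all actives have a fitted effect of over 55% in size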). The essentials: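 In this multiplexed counter screen, cells were seeded at 2,000 per well in medium with 2% charcoal-stripped FBS and incubated 6 hr before compound and 1nM final E2 were added. Sixteen hours later, ATP-based luminescence reported viability.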

For experiment [6], the target named is Estrogen receptor (Homo sapiens) (UniProt P03372). As to the kind of experiment: qHTS assay to identify small molecule agonists of the estrogen receptor alpha (ER-alpha) signaling pathway in the presence of an antagonist (AID 1259383). Further: top concentration of the series differs between compounds; nearly all actives have a fitted effect of over 15% in size. The gist of the method: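 Stably transfected VM7Luc4E2 reporter cells, kept 5 days in charcoal-stripped serum, received ICI-182,780 at 10.0nM final before compound addition. Following 22hr incubation at 37C and 5% CO2, luciferase signal was read by luminescence.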

Experiment [7] in a line: qHTS assay to identify small molecule agonists or antagonists of the thyroid stimulating hormone receptor (TSHR) signaling pathway - wild type cell line counter screen (AID 1259384). The gist of the method: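 Counter screen in untransfected Hek293: compounds (15-point titration, triplicate) plus phosphodiesterase inhibitor Ro20-1724 added after 18 h plating; 30 min RT. Intracellular cAMP via competitive d2/cryptate immunoassay, 1 h incubation.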
On the % scale 0 is the no-effect control and ±100 the full control effect.

Estrogen receptor (Homo sapiens), sequence (P03372 whole entry, looked up): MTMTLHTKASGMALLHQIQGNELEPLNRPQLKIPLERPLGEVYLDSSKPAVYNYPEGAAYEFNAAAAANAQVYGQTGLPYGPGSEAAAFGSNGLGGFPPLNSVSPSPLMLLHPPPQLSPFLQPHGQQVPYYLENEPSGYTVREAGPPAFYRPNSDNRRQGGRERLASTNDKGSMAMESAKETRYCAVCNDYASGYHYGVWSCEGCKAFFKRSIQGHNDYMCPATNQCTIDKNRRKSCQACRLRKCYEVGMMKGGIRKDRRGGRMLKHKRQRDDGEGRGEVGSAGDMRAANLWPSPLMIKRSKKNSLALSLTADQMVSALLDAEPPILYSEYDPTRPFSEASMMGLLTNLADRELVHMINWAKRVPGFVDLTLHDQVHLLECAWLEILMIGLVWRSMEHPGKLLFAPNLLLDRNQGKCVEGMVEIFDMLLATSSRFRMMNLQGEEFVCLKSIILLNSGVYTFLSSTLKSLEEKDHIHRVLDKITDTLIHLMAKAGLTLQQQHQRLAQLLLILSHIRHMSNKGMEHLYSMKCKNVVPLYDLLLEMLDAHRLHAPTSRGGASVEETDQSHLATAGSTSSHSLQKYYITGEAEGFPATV

Take `CCCN1CCC[C@@H]2Cc3nc(N)ncc3C[C@H]21`: the result in experiment [1] and in experiment [7] was inactive. Further, the Potency entry in experiment [2], in experiment [3], in experiment [4], in experiment [5] and in experiment [6] was “inactive” throughout.

On to `CCCCCCC(=O)CCCCCC/C=C/C[C@@H](O)[C@H](O)[C@@](N)(CO)C(=O)O`, for which, in experiment [1], the activity change was -0.137% [at 18.9 µM]. Besides, the activity change, negative = inhibition in experiment [2] was 34.1% [at 19 µM]. Moreover, the figures for the activity change, negative = cytotoxicity in experiment [3], in experiment [4] and in experiment [5] were 2.63% [at 19 µM], -0.265% [at 19 µM] and 5.36% [at 19 µM], respectively. In experiment [6], the activation was -1.01% [at 19 µM]. For the same compound, in experiment [7], the cAMP activity change is 0.106% [at 18.9 µM].

On to `C[C@@H](N)[C@@H](O)c1ccccc1`, for which the result in experiment [1] and in experiment [7] was inactive. The Potency result in experiment [2], in experiment [3], in experiment [4] and in experiment [5] was “inactive” each time.

In the case of `CCOP(=O)(CN(CCO)CCO)OCC`, the compound was classed as inactive in experiment [1] and in experiment [7]. Also, the Potency result in experiment [2], in experiment [3], in experiment [4] and in experiment [6] was “inactive” each time.

Turning to `CCCC(C)C1(CC)C(=O)N=C(S)NC1=O` (stereo unspecified), the result in experiment [1] was inactive. The Potency entry in experiment [2], in experiment [3], in experiment [4] and in experiment [5] was “inactive” in each case.

Turning to `CC(C)C(C)(N)C#N` (stereo unspecified), the compound was called inactive in experiment [1]. Also, the Potency result in experiment [2], in experiment [3], in experiment [4] and in experiment [5] was “inactive” throughout.

As to `CS(=O)(=O)c1ccc(C(=O)C2C(=O)CCCC2=O)c(Cl)c1COCC(F)(F)F`, the outcome in experiment [1] and in experiment [7] was inactive. Also, the Potency entry in experiment [2], in experiment [3], in experiment [4] and in experiment [6] was “inactive” each time.

Turning to `O=[N+]([O-])CCO`, the compound was classed as inactive in experiment [1]. Moreover, the Potency entry in experiment [2], in experiment [3], in experiment [4], in experiment [5] and in experiment [6] was “inactive” in each case.

For the compound `C#CCOC(=O)/C=C(C)/C=C/CC(C)CCCC(C)C` (stereo unspecified), the result in experiment [1] and in experiment [7] was inactive. Moreover, the Potency entry in experiment [2], in experiment [3], in experiment [4] and in experiment [6] was “inactive” each time.

Consider `Brc1c(Br)c(Br)c(Br)c(Br)c1Br`, for which the activity change in experiment [1] was -2.81% [at 8.39 µM]. For the same compound, the activity change, negative = inhibition in experiment [2] is -28% [at 8.39 µM]. Also, the activity change, negative = cytotoxicity was 0.311% [at 8.39 µM] in experiment [3], -3.01% [at 8.39 µM] in experiment [4] and -0.381% [at 8.39 µM] in experiment [5]. In addition, the activation in experiment [6] is -2.37% [at 8.39 µM]. The cAMP activity change in experiment [7] was 7.95% [at 8.39 µM].

Consider `O=C(O)C(Br)(Br)Br`, for which the compound was called inactive in experiment [1] and in experiment [7]. In addition, the Potency result in experiment [2], in experiment [3], in experiment [4] and in experiment [6] was “inactive” throughout.

Turning to `CCCC[N+](=O)[O-]`, the compound was called inactive in experiment [1] and in experiment [7]. The Potency entry in experiment [2], in experiment [3], in experiment [4], in experiment [5] and in experiment [6] was “inactive” throughout.

Regarding `O=P(O)(O)c1ccccc1`, the compound was classed as inactive in experiment [1] and in experiment [7]. Further, the Potency result in experiment [2], in experiment [3], in experiment [4], in experiment [5] and in experiment [6] was “inactive” throughout.

Take `CCCCS(=O)(=O)Cl`: the outcome in experiment [1] and in experiment [7] was inactive. Moreover, the Potency entry in experiment [2], in experiment [3], in experiment [4] and in experiment [5] was “inactive” each time.

With `CCN[C@H](C)Cc1cccc(C(F)(F)F)c1`, the compound was called inactive in experiment [1] and in experiment [7]. Moreover, the Potency entry in experiment [2], in experiment [3], in experiment [4], in experiment [5] and in experiment [6] was “inactive” in each case.

As to `CN1C(=O)COc2c(C(=O)NC3CN4CCC3CC4)cc(Cl)cc21` (stereo unspecified), the compound was called inactive in experiment [1] and in experiment [7]. In addition, the Potency entry in experiment [2], in experiment [3], in experiment [4], in experiment [5] and in experiment [6] was “inactive” in each case.

In the case of `O=C(Cl)c1ccccc1`, the compound was classed as inactive in experiment [1] and in experiment [7]. In addition, the Potency result in experiment [2], in experiment [3], in experiment [4] and in experiment [6] was “inactive” in each case.

As for `C(COCC1CO1)OCC1CO1` (stereo unspecified), the outcome in experiment [1] and in experiment [7] was inactive. Moreover, the Potency in experiment [2] is 34.4 µM (active). For the same compound, the Potency result in experiment [3], in experiment [4] and in experiment [6] was “inactive” throughout.

As to `CCCCOC(C)=O`, the compound was called inactive in experiment [1] and in experiment [7]. Moreover, the Potency result in experiment [2], in experiment [3], in experiment [4], in experiment [5] and in experiment [6] was “inactive” each time.

Turning to `ClCC1CO1` (stereo unspecified), the result in experiment [1] and in experiment [7] was inactive. For the same compound, the Potency result in experiment [2], in experiment [3], in experiment [4], in experiment [5] and in experiment [6] was “inactive” throughout.

As for `CN(C)C1CCCCC1`, in experiment [1], the compound was classed as inactive. For the same compound, the Potency result in experiment [2], in experiment [3], in experiment [4], in experiment [5] and in experiment [6] was “inactive” in each case.

For the compound `COC(=O)[C@@H](N)CCCN/C(N)=N/[N+](=O)[O-]`, the compound was called inactive in experiment [1] and in experiment [7]. For the same compound, the Potency result in experiment [2], in experiment [3], in experiment [4] and in experiment [5] was “inactive” each time.

For the compound `CON(C)C(=O)Nc1ccc(Br)cc1`, the call in experiment [1] and in experiment [7] was inactive. In addition, the Potency result in experiment [2], in experiment [3], in experiment [4] and in experiment [5] was “inactive” in each case.

In the case of `CCCCCCCCSC(=O)Oc1cc(Cl)nnc1-c1ccccc1`, the outcome in experiment [1] was inactive. Also, the Potency result in experiment [2], in experiment [3], in experiment [4], in experiment [5] and in experiment [6] was “inactive” in each case.

The values are drawn from PubChem BioAssay (Tox21).
